The first experiment deals with T1, Aspartate--tRNA(Asp/Asn) ligase (Mycobacterium tuberculosis (strain ATCC 25618 / H37Rv)) (UniProt P9WFW3).
T1 sequence (whole entry): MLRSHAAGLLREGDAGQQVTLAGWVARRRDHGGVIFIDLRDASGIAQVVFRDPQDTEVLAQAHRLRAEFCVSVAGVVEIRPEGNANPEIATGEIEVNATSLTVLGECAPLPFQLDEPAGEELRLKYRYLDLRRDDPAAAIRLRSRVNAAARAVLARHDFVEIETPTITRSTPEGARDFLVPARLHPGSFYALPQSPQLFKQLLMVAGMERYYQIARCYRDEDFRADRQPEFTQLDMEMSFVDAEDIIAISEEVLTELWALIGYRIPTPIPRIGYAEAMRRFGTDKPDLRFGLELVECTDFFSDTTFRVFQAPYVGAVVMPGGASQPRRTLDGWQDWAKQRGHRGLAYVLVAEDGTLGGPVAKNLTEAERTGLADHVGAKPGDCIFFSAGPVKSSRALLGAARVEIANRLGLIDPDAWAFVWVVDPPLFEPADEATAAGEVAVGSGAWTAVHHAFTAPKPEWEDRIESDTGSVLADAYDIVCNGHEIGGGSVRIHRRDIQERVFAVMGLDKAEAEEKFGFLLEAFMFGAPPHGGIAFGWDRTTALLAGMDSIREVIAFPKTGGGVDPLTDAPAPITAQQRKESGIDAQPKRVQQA
The experiment in a line: Assay for Asp RNA synthetase-1 from Mycobacterium tuberculosis. In kind it is functional. The arrangement: scale not given: direction of the effect not stated beside the values. The note with it: 30 µM.
As for `CC(C)c1nc2n(n1)CC(NCc1nnc(C(C)C)o1)CC2` (stereo not given), the Percent Effect came to 5.81%.

For `O=C(Nc1cccnc1)[C@H]1CO[C@H]2CCN(c3ncc(F)cn3)C[C@H]2C1`, the Percent Effect was 0.524%.

On to `CN(C)S(=O)(=O)N1C[C@@H]2CC[C@H](C1)N(Cc1ccc3nsnc3c1)C2`, for which the Percent Effect is -2.42%.

For `CCn1nccc1CNC(=O)C1CC1`, the Percent Effect is 11%.

Take `O=c1cc2c(nn1CN1CCN(c3ccccc3)CC1)CCC2`: the Percent Effect was 6.3%.

`O=C(C1COCCO1)N1CCN(Cc2ccc3c(c2)CCO3)CC1` (stereo not given): the Percent Effect was determined as 1.71%.

Turning to `O=C(C(CNCc1ccncc1)c1ccccc1)N1CCOCC1` (stereo not given), the Percent Effect was found to be 11.7%.

In the case of `Cc1noc(C)c1CN1C[C@@H]2COC[C@H](C(=O)N3CCCCO3)[C@@H]2C1`, the Percent Effect worked out at 4.46%.

Take `Cc1nc(N2CCN(C(=O)C(C)(C)C)CC2)cc(-n2cnc(C)c2C)n1`: the Percent Effect stood at 0.832%.

For the compound `Cc1nc(COCc2cnc3n2CCN(CC2CCC2)C3C)cs1` (stereo not given), the Percent Effect was -6%.

Take `Cc1n[nH]c(C2CN(C(=O)c3cnc[nH]3)CCO2)n1` (stereo not given): the Percent Effect worked out at 1.76%.

Consider `N#Cc1cccc(S(=O)(=O)NC2CCN(Cc3ccccc3)C2=O)c1` (stereo not given), for which the Percent Effect is -1.89%.

In the case of `CC(Nc1cccc(CN2CCOC2=O)c1)C(=O)NC(N)=O` (stereo not given), the Percent Effect was -3.68%.

For the compound `Cc1cnn(CCNCc2nc(COc3ccc(F)cc3)no2)c1`, the Percent Effect was -1.72%.

Consider `CC(O)CN1CCN(Cc2csc(-c3ncccn3)n2)CC1` (stereo not given), for which the Percent Effect was 2.19%.

Turning to `Cc1ccccc1-c1cncc(C2CCN(C(=O)CN(C)C)CC2)n1`, the Percent Effect worked out at 6.8%.

Take `CCc1cnc(CN2CCC(N(C)Cc3noc(C4CC4)n3)C2)o1` (stereo not given): the Percent Effect was -1.09%.

In the case of `Nc1cc2c(nn1)CCN(C(=O)c1cccc3c1OCCO3)C2`, the Percent Effect is 3.34%.

On to `CCc1cc(N[C@H]2CC[C@H](O)CC2)n2nc(C)c(C)c2n1`, for which the Percent Effect was determined as 1.45%.

As to `Cc1cnn(CCNCc2ccccc2OCc2cccnc2)c1`, the Percent Effect turned out to be 4.5%.

As for `COc1ccc(N2CCC(C(=O)/N=c3/[nH]ccs3)CC2)nn1`, the Percent Effect was -0.842%.

Take `O=C(c1ccccc1-c1ccccc1)N1CCOC2(CNCCOC2)C1` (stereo not given): the Percent Effect was 1.51%.

With `Cn1cccc1C(=O)Nc1cc(F)ccc1OCC1CCCO1` (stereo not given), the Percent Effect was -6.53%.

For `O=S(=O)(CCCN1CCCC1Cn1cncn1)c1ccccc1` (stereo not given), the Percent Effect was -1.76%.

For the compound `CCn1cc(NC(=O)NCc2ccc(CN3CCOCC3)cc2)cn1`, the Percent Effect was 3.24%.

As to `CN(Cc1ccsc1)C(=O)Nc1ccc(S(C)(=O)=O)nc1`, the Percent Effect was -0.6%.

Regarding `CC1CN(c2ccc(CNC(=O)c3ccn(C)c(=O)c3)cn2)CCO1` (stereo not given), the Percent Effect was -6.51%.

As to `CCc1nnc2n1CCN(C(=O)c1cc3cc(F)ccc3[nH]1)C2`, the Percent Effect is -1.91%.

On to `Cc1nnc(NCc2ccccc2Cl)c(C#N)c1C`, for which the Percent Effect stood at 16.3%.

On to `CCCNC(=O)c1cnc(N(C)C)nc1COC`, for which the Percent Effect is -0.929%.

Consider `Cc1cnn(CC(C)NCc2nc(-c3cccnc3)no2)c1` (stereo not given), for which the Percent Effect came to 1%.

`CCS(=O)(=O)N1C[C@H]2CCC[C@@]2(COc2ccccn2)C1`: the Percent Effect turned out to be 3.6%.

`O=C(C1CCC1)N1CCN(Cc2ccsc2)[C@H]2CS(=O)(=O)C[C@H]21`: the Percent Effect is -4.67%.

`COCCn1ccc(=O)c(OCC(=O)Nc2ccccc2)c1C`: the Percent Effect was -0.61%.

In the case of `CCC(OC)C(=O)N1CCc2nc(NC)nc(C(=O)N3CCCC3)c2C1` (stereo not given), the Percent Effect was 1.34%.

Take `CC(C)Sc1ncccc1C(=O)NCc1ccc(CS(C)(=O)=O)cc1`: the Percent Effect is -3.16%.

Regarding `CN(C)CCNC(=O)CNC(=O)N1CCc2c([nH]c3ccc(Cl)cc23)C1`, the Percent Effect amounted to 6.71%.

Turning to `CCCc1n[nH]c(C2CN(C(=O)C3=COCCC3)CCO2)n1` (stereo not given), the Percent Effect is -5.39%.

`O=C(C1=CCCCC1)N1CCC2(CC1)COC(COc1ccccn1)C2` (stereo not given): the Percent Effect was 0.351%.

For the compound `CS(=O)(=O)NCc1cn2c(n1)CN(C(=O)c1ccc[nH]1)CC2`, the Percent Effect is 1.81%.

The target of another experiment is Shiga toxin 2 (Escherichia coli O157:H7) (UniProt P09385+P09386). The experiment in a line: E. coli 0.157:H7 Shiga Toxin SOP - stx2 screening assay. In kind it is functional. The arrangement: scale not given: direction of the effect not stated beside the values. As to conditions: 30 µM.
In the case of `CC(C)c1nc2n(n1)CC(NCc1nnc(C(C)C)o1)CC2` (stereo not given), the Percent Effect was determined as 19.6%.

Regarding `O=C(Nc1cccnc1)[C@H]1CO[C@H]2CCN(c3ncc(F)cn3)C[C@H]2C1`, the Percent Effect was -22.2%.

Consider `CN(C)S(=O)(=O)N1C[C@@H]2CC[C@H](C1)N(Cc1ccc3nsnc3c1)C2`, for which the Percent Effect is -1.59%.

For the compound `CCn1nccc1CNC(=O)C1CC1`, the Percent Effect is -39.4%.

With `O=c1cc2c(nn1CN1CCN(c3ccccc3)CC1)CCC2`, the Percent Effect was -14%.

`O=C(C1COCCO1)N1CCN(Cc2ccc3c(c2)CCO3)CC1` (stereo not given): the Percent Effect came to 8.81%.

Consider `O=C(C(CNCc1ccncc1)c1ccccc1)N1CCOCC1` (stereo not given), for which the Percent Effect is -69.6%.

Turning to `Cc1noc(C)c1CN1C[C@@H]2COC[C@H](C(=O)N3CCCCO3)[C@@H]2C1`, the Percent Effect stood at 5.31%.

For `Cc1nc(N2CCN(C(=O)C(C)(C)C)CC2)cc(-n2cnc(C)c2C)n1`, the Percent Effect was -43.6%.

Regarding `Cc1nc(COCc2cnc3n2CCN(CC2CCC2)C3C)cs1` (stereo not given), the Percent Effect is -3.62%.

For the compound `Cc1n[nH]c(C2CN(C(=O)c3cnc[nH]3)CCO2)n1` (stereo not given), the Percent Effect was found to be 23.8%.

As for `N#Cc1cccc(S(=O)(=O)NC2CCN(Cc3ccccc3)C2=O)c1` (stereo not given), the Percent Effect is 8.07%.

Regarding `CC(Nc1cccc(CN2CCOC2=O)c1)C(=O)NC(N)=O` (stereo not given), the Percent Effect was -7.19%.

`Cc1cnn(CCNCc2nc(COc3ccc(F)cc3)no2)c1`: the Percent Effect is 16.3%.

As to `CC(O)CN1CCN(Cc2csc(-c3ncccn3)n2)CC1` (stereo not given), the Percent Effect was -19.8%.

`Cc1ccccc1-c1cncc(C2CCN(C(=O)CN(C)C)CC2)n1`: the Percent Effect was -18.5%.

For the compound `CCc1cnc(CN2CCC(N(C)Cc3noc(C4CC4)n3)C2)o1` (stereo not given), the Percent Effect is -33.4%.

In the case of `Nc1cc2c(nn1)CCN(C(=O)c1cccc3c1OCCO3)C2`, the Percent Effect is -28.6%.

Take `CCc1cc(N[C@H]2CC[C@H](O)CC2)n2nc(C)c(C)c2n1`: the Percent Effect was -12.4%.

As for `Cc1cnn(CCNCc2ccccc2OCc2cccnc2)c1`, the Percent Effect was -8.49%.

In the case of `COc1ccc(N2CCC(C(=O)/N=c3/[nH]ccs3)CC2)nn1`, the Percent Effect is -7.73%.

Take `O=C(c1ccccc1-c1ccccc1)N1CCOC2(CNCCOC2)C1` (stereo not given): the Percent Effect was -1.85%.

On to `Cn1cccc1C(=O)Nc1cc(F)ccc1OCC1CCCO1` (stereo not given), for which the Percent Effect amounted to 22%.

For `O=S(=O)(CCCN1CCCC1Cn1cncn1)c1ccccc1` (stereo not given), the Percent Effect is -32.7%.

As to `CCn1cc(NC(=O)NCc2ccc(CN3CCOCC3)cc2)cn1`, the Percent Effect was -35.1%.

Take `CN(Cc1ccsc1)C(=O)Nc1ccc(S(C)(=O)=O)nc1`: the Percent Effect is -35.6%.

As for `CC1CN(c2ccc(CNC(=O)c3ccn(C)c(=O)c3)cn2)CCO1` (stereo not given), the Percent Effect was -19.6%.

As to `CCc1nnc2n1CCN(C(=O)c1cc3cc(F)ccc3[nH]1)C2`, the Percent Effect was -31.4%.

Consider `Cc1nnc(NCc2ccccc2Cl)c(C#N)c1C`, for which the Percent Effect amounted to 10.3%.

Take `CCCNC(=O)c1cnc(N(C)C)nc1COC`: the Percent Effect was -6.54%.

Turning to `Cc1cnn(CC(C)NCc2nc(-c3cccnc3)no2)c1` (stereo not given), the Percent Effect was -15.5%.

As for `CCS(=O)(=O)N1C[C@H]2CCC[C@@]2(COc2ccccn2)C1`, the Percent Effect was 2.64%.

Consider `O=C(C1CCC1)N1CCN(Cc2ccsc2)[C@H]2CS(=O)(=O)C[C@H]21`, for which the Percent Effect is -39.6%.

Take `COCCn1ccc(=O)c(OCC(=O)Nc2ccccc2)c1C`: the Percent Effect is -38%.

On to `CCC(OC)C(=O)N1CCc2nc(NC)nc(C(=O)N3CCCC3)c2C1` (stereo not given), for which the Percent Effect was -1.38%.

`CC(C)Sc1ncccc1C(=O)NCc1ccc(CS(C)(=O)=O)cc1`: the Percent Effect worked out at 13.1%.

`CN(C)CCNC(=O)CNC(=O)N1CCc2c([nH]c3ccc(Cl)cc23)C1`: the Percent Effect is -77.4%.

Turning to `CCCc1n[nH]c(C2CN(C(=O)C3=COCCC3)CCO2)n1` (stereo not given), the Percent Effect was 19%.

As to `O=C(C1=CCCCC1)N1CCC2(CC1)COC(COc1ccccn1)C2` (stereo not given), the Percent Effect was -19.1%.

Consider `CS(=O)(=O)NCc1cn2c(n1)CN(C(=O)c1ccc[nH]1)CC2`, for which the Percent Effect is -6.4%.

(Values after ChEMBL document CHEMBL3988442, “University of Dundee, Small-Polar-MMV Screening Library” (2021).)
